The supplement of paper PMC3334620
Whole data set: some 33,000 sequences, median “E-score (-0.5 to 0.5)” near -0.035, cut for the highest 2% near 0.34. The list comes from a sample in which the highest values are over-represented; it also holds similar and randomly drawn sequences.

What follows are sequences tested against T1, Mot3 (UniProt P54785) (assay: PBM E-score (8-mer binding enrichment) (E-score (-0.5 to 0.5)); higher = stronger / more preferred TF binding). Conditions: protein concentration: 200 nM; construct: GST-full length.
T1 sequence: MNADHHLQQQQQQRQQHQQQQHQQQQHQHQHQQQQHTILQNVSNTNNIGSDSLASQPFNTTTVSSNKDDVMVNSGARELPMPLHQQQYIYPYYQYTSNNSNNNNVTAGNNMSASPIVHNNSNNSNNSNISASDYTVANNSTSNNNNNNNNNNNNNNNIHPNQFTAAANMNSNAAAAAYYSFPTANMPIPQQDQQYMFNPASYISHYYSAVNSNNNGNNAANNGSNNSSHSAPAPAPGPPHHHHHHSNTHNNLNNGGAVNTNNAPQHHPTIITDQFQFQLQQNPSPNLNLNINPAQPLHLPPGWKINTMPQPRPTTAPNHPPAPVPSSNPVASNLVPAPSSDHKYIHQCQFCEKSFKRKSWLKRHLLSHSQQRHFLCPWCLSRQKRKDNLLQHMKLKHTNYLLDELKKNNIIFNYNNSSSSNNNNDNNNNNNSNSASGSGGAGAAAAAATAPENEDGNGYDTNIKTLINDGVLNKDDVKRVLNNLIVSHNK
Description: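 Universal 'all 10-mer' protein binding microarrays (Agilent AMADID 015681) probed with GST-tagged S. cerevisiae TFs (full-length or DBD) made by in vitro transcription/translation (PURExpress), about 100-200 nM. Bound TF was detected with fluorescent anti-GST. Each ungapped 8-mer (which stands for itself and its reverse complement) is scored by the PBM enrichment score (E-score), a modified Wilcoxon-Mann-Whitney statistic from -0.5 to +0.5, computed with the Universal PBM Analysis Suite. Scale: above 0.35 generally sequence-specific binding.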

Sequence	PBM E-score
GTTAGGTA	0.26
GCCTTAAA	0.349
CTAATTAC	0.289
CGAAGGCA	0.476
ATCATCTG	-0.0881
GCATTACA	0.35
CTCAGGAA	0.335
GGAAACGA	0.0799
AGCCCGAT	-0.195
AGAAGTGG	-0.199
ACCCCTTC	0.129
CGGGGGGC	-0.295
ACAGTAGT	-0.0747
TCGACTAA	-0.0673
ATGTAAAC	0.414
AACACGTT	0.365
ATAGGTAC	0.406
CGCAGGTA	0.35
CGCGTGTC	0.196
ATGCAGGG	-0.153
ACGATCCA	-0.0439
AGTCACCG	0.0455

Sequence	PBM E-score
ACACGTGG	0.236
GGTGCCAC	-0.168
AACGGTTC	-0.172
AATGAGCC	-0.238
CTTGCCCC	-0.209
AAAGGCTG	0.0993
CAGCCAGA	-0.3
AACTTCCT	0.15
GTCGCAAA	0.0742
CGGAACTC	-0.29
CACACACA	0.249
TGATCCAA	-0.071
GCAGGATA	-0.121
GCGTGTCA	0.305
ACAACGGC	-0.0371
GACACATC	-0.0862
AGTACACG	0.357
CGGAGGCC	-0.224
CTACACGA	0.377
ATTGTGTG	0.0589
AATGAGCT	-0.0919
GAGCCTGC	0.389

Sequence	PBM E-score
GGGCAAAA	0.0722
CGTGCCCA	0.355
GCAATGGA	-0.00402
ACAGGCAG	0.239
CTGCAGTC	-0.106
AAGCCCCT	-0.195
CGGTCCCA	-0.296
CAACAGTC	-0.167
AAGTACAT	0.265
AGTACATA	0.362
GCTGCAAC	-0.242
ACACGGTC	0.349
CAAGGAAG	-0.00272
CGGGCACG	0.263
CGGAGGCA	0.375
CCAAGCGG	-0.135
ATGGTTGA	-0.153
ATCAACAG	0.0788
CTGAACAG	-0.0714
ACGCGGAG	0.105
ACAGGCGT	0.172
CAATGTAG	0.234

Sequence	PBM E-score
AGATTACC	0.157
CTAGACTA	-0.24
ATACATGG	0.374
AGACTTTC	-0.187
ATGCCTAA	0.278
CCCTACAC	0.187
GGCCGGAC	-0.187
ATTTACAC	0.412
GGGAAAAC	-0.195
GCGTTACC	0.0266
CCGATCAC	-0.0956
AATGTTGA	0.162
TAAAGGCA	0.481
ATGAACCG	0.0149
GCTGTGAA	0.0424
GTTACACA	0.357
ACGGCCTA	-0.0205
GGATGTAA	0.295
TGCCTCAA	0.365
CTGTATTC	0.185
GGCACGCA	0.348
CGGTACCG	-0.156
